Inconclusive results are not listed. A number with no mark means an inactive call. Activity calls are given as the source filed them. Unless noted, calls follow the shape of the full dose curve.
target: Vitamin D3 receptor (Homo sapiens) (UniProt P11473); assay: qHTS assay to identify small molecule agonists of the vitamin D receptor (VDR) signaling pathway (AID 743222); conditions: HEK293T VDR-UAS-bla, beta-lactamase FRET ratio, 16 h; series mostly up to 63.5 µM; activation: at the top concentration
Outline: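 Tox21 cell reporter format: VDR-bla line, 16 h compound exposure in 5% CO2 at 37C, then fluorescence intensity after 2 h with LiveBLAzer B/G FRET substrate.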
% is scaled to controls: 0 for no effect and ±100 for the full control effect; potency is read from the fitted curve at half-maximal effect.

Chain of Vitamin D3 receptor (Homo sapiens) (P11473 whole entry, looked up): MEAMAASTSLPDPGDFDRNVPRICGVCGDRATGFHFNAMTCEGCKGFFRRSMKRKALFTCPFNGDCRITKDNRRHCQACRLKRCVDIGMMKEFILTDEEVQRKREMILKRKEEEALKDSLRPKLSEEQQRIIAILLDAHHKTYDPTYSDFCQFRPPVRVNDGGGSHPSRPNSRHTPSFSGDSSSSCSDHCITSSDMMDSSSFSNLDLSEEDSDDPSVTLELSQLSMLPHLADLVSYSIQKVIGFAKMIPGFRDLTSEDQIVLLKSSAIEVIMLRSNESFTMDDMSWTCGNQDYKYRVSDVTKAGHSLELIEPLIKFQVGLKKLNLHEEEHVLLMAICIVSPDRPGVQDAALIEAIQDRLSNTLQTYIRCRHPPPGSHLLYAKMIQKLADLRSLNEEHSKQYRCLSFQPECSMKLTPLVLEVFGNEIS

`O=C1CCCc2c1cc1ccc3cccc4ccc2c1c34` was tested, and the Potency was 19.7 µM (active).
With `CCN(Cc1cccnc1)C(=O)c1cccc(Cl)c1[C@]1(C)C(=O)N(Cc2ccc(OC)cc2OC)c2ccc(Cl)cc21` the Potency was 45.8 µM (active).

Going from `NC(=O)CC[C@@H]1NC(=O)[C@H](Cc2ccccc2)NC(=O)[C@H](Cc2ccc(O)cc2)NC(=O)CCSSC[C@@H](C(=O)N2CCC[C@H]2C(=O)N[C@@H](CCCN=C(N)N)C(=O)NCC(N)=O)NC(=O)[C@H](CC(N)=O)NC1=O` to `CCCCCCCCOc1ccccc1C(=O)Nc1ccc(C(=O)OCC[N+](C)(CC)CC)cc1`, the “activation” value falls from 13% to -0.495%.

Going from `CC(C)(C)C(=O)OCOC(=O)[C@@H]1N2C(=O)[C@@H](NC(=O)[C@H](N)c3ccccc3)[C@H]2SC1(C)C` to `Cc1[nH]cnc1C[C@H]1CCc2c(C)c3ccccc3n2C1=O`, the “activation” value falls from 0% to -3.94%.

Going from `C=CC(=O)OCC(CO)(COCC(COC(=O)C=C)(COC(=O)C=C)COC(=O)C=C)COC(=O)C=C` to `CN(C)C(=O)C1(N2CCCCC2)CCN(CC[C@@]2(c3ccc(Cl)c(Cl)c3)CN(C(=O)c3ccccc3)CCO2)CC1`, the “activation” value falls from 21.5% to 17.5%.

First: NNc1nc(-c2ccc(N)cc2)cs1
Second: O=S1(=O)CC(Cl)(Cl)C(Cl)(Cl)C1
The “activation” value of the first is lower: -10.1% for the first, 15.7% for the second.

target: Vitamin D3 receptor (Homo sapiens) (UniProt P11473); assay: qHTS assay to identify small molecule antagonists of the vitamin D receptor (VDR) signaling pathway (AID 743223; active = well fitted inhibition curve with a large enough effect in the signal ratio in the repeat runs, not every such curve was filed as active; the % refers to the signal ratio); conditions: VDR-UAS-bla HEK293T, beta-lactamase FRET ratio, 16 h; series mostly up to 61 µM; activity change, negative = inhibition: at the top concentration
Outline: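 Cells carrying a VDR-driven beta-lactamase reporter (VDR-bla) were co-treated with compound and 3 nM final 1alpha,25-dihydroxyvitamin D3 for 16 h at 37C; reporter activity was measured as FRET substrate fluorescence after 2 h at room temperature.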

In the case of `O=C1CCCc2c1cc1ccc3cccc4ccc2c1c34`, the “activity change, negative = inhibition” value was -1.21% [at 78.8 µM].

With `CCCCCCCC[P+](CCCCCCCC)(CCCCCCCC)CCCCCCCC` the Potency was 19.4 µM (active).
In the case of `CC(C)c1ccc2c(c1)CC[C@H]1[C@](C)(CN)CCC[C@]21C`, the Potency was 49 µM (active).

First: O=C(Oc1cccc2cccnc12)c1ccccc1
Second: Clc1ccc2cc3ccccc3cc2c1
The “activity change, negative = inhibition” value of the first is lower: -10.6% for the first, 2.26% for the second.

First: CN(C)c1ccc(C2(c3ccc(N(C)C)cc3)OC(=O)c3cc(N(C)C)ccc32)cc1
Second: CCCCCCCCOc1ccccc1C(=O)Nc1ccc(C(=O)OCC[N+](C)(CC)CC)cc1
The “activity change, negative = inhibition” value of the first is lower: 8.99% for the first, 15.4% for the second.
